From the supplement of paper PMC11150407 come the findings set out here.

Where a name gives a salt, the structure may show the parent alone. Out of some 2,100 compounds screened, about 180 (8.6%) showed an effect of 50% or more. The sample holds strong results, similar compounds and a random draw of the others, so the mix is not that of the screen.

In the test the test system is MOLM1 and UCSD/AML1 (averaged). In words: cell viability relative to DMSO control (POC); higher = less growth inhibition. The following applies: 1 µM; 72 h. The protocol: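 Primary viability screen in the 3q26 EVI1-high AML cell lines MOLM1 and UCSD/AML1 (1.5e3 cells/well, 384-well), compounds at 1 uM for 72 h. ATP CellTiter-Glo read-out given as percent of viable cells over DMSO control (POC), averaged over duplicates. DMSO was the negative control and 5 uM etoposide the positive control. This mapping covers the MicroSource Spectrum and Selleck anticancer libraries (drug names).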
For `CC(=O)O[C@@H]1CC2C(C)(C)[C@H](O)CC[C@]2(C)C2CC[C@@]3(C)[C@H](c4ccoc4)OC(=O)C4OC43[C@@]21C` (stereo partly drawn) [alpha-DIHYDROGEDUNOL], the cell viability was found to be 123%.
The value for `COc1ccc(-c2coc3c(O)c(OC)ccc3c2=O)cc1` was 94.6%; that for `CNC(=O)c1ccc(C)c(-n2c(C)cc(OCc3ccc(F)cc3F)c(Br)c2=O)c1` was 87.5%.
The value for `CO[C@H]1C[C@@H]2CC[C@@H](C)[C@@](O)(O2)C(=O)C(=O)N2CCCC[C@H]2C(=O)O[C@H]([C@H](C)C[C@@H]2CC[C@@H](OC(=O)C(C)(CO)CO)[C@H](OC)C2)CC(=O)[C@H](C)/C=C(\C)[C@@H](O)[C@@H](OC)C(=O)[C@H](C)C[C@H](C)/C=C/C=C/C=C/1C` was 11%; that for `C=CC[C@@H]1/C=C(\C)C[C@H](C)C[C@H](OC)[C@H]2O[C@@](O)(C(=O)C(=O)N3CCCC[C@H]3C(=O)O[C@H](/C(C)=C/[C@@H]3CC[C@@H](O)[C@H](OC)C3)[C@H](C)[C@@H](O)CC1=O)[C@H](C)C[C@@H]2OC` was 85.3%.
As for `CO[C@H]1C[C@@H]2CC[C@@H](C)[C@@](O)(O2)C(=O)C(=O)N2CCCC[C@H]2C(=O)O[C@H]([C@H](C)C[C@@H]2CC[C@@H](OCCO)[C@H](OC)C2)CC(=O)[C@H](C)/C=C(\C)[C@@H](O)[C@@H](OC)C(=O)[C@H](C)C[C@H](C)/C=C/C=C/C=C/1C` [Everolimus (RAD001)], the figure is 50.2%; as for `CO[C@H]1C[C@@H]2CC[C@@H](C)[C@@](O)(O2)C(=O)C(=O)N2CCCC[C@H]2C(=O)O[C@H]([C@H](C)C[C@@H]2CC[C@@H](O)[C@H](OC)C2)CC(=O)[C@H](C)/C=C(\C)[C@@H](O)[C@@H](OC)C(=O)[C@H](C)C[C@H](C)/C=C/C=C/C=C/1C`, 44%.
Turning to `CO[C@H]1C[C@@H]2CC[C@@H](C)[C@@](O)(O2)C(=O)C(=O)N2CCCC[C@H]2C(=O)O[C@H]([C@H](C)C[C@@H]2CC[C@@H](O)[C@H](OC)C2)CC(=O)[C@H](C)/C=C(\C)[C@@H](O)[C@@H](OC)C(=O)[C@H](C)C[C@H](C)/C=C/C=C/C=C/1C` [Rapamycin (Sirolimus)], the cell viability worked out at 41.5%.
The value for `O=c1cc(-c2cccc3c2Sc2ccccc2S3)oc(N2CCOCC2)c1` was 69.4%; that for `O=C(O)CCCCCCCCCCCC[C@@H]1C=CCC1` was 93.9%.
As for `CS(=O)(=O)CCCCN=C=S`, the cell viability is 84.4%.
As for `COc1ccc(-c2oc3cc(OC)c(OC)c(OC)c3c(=O)c2OC)cc1OC`, the figure is 101%; as for `CC(=O)OCC(=O)[C@@]1(O)CCC2C3CCC4=CC(=O)C=C[C@]4(C)[C@@]3(F)[C@@H](O)C[C@@]21C` (stereo partly drawn), 78.1%.
As for `Cc1nc(N)sc1-c1ccnc(Nc2ccc(N3CCOCC3)cc2)n1`, the figure is 46.7%; as for `N#CCNC(=O)c1ccc(-c2ccnc(Nc3ccc(N4CCOCC4)cc3)n2)cc1` [Momelotinib (CYT387)], 51.4%.
The value for `O=C(O)c1ccccc1` was 98.9%.
For `CC(CCC(=O)O)[C@H]1CCC2C3C[C@H](O)[C@@H]4C[C@H](O)CC[C@]4(C)C3CC[C@@]21C` (stereo partly drawn) [alpha-HYDROXYDEOXYCHOLIC ACID], the cell viability came out at 107%.
In the case of `CC(C)(C)c1cnc(CSc2cnc(NC(=O)C3CCNCC3)s2)o1`, the cell viability turned out to be 2.81%.
`Cc1cc(/C=C/c2ccc3cc(N(C)C)ccc3[n+]2C)c(C)n1-c1ccccc1`: the cell viability was 29.3%.
On to `C[C@@H]1CC[C@@]23CCC4(C)[C@@](C=CC5[C@@]6(C)CC[C@H](O)C(C)(C)C6CC[C@]54C)(OC2=O)C3[C@H]1C` (stereo partly drawn), for which the cell viability was 90.8%.
`C=C1C(=O)[C@]23[C@H](CC[C@@H]1[C@@H]2O)[C@]12CO[C@@]3(O)[C@H](O)[C@H]1C(C)(C)CC[C@@H]2O`: the cell viability came to 94.3%.
Consider `CC1(C)CC2C1CCC1(C)OC2(C)CCC1O` (stereo not drawn), for which the cell viability amounted to 91.4%.
Regarding `CC(C)=CCC/C(C)=C/COc1ccc2ccc(=O)oc2c1`, the cell viability was 92.6%.
The value for `CC(C)(C)NCC(O)c1ccc(O)c(CO)c1` (racemic) was 93.2%.
As for `O=C(O)c1cc2cc(Cl)ccc2[nH]1`, the figure is 98.1%; as for `O=C1c2c(O)ccc(O)c2C(=O)c2c(NCCNCCO)ccc(NCCNCCO)c21`, 8.27%; as for `O=C1c2c(O)ccc(O)c2C(=O)c2c(NCCNCCO)ccc(NCCNCCO)c21` [Mitoxantrone Hydrochloride], 2.15%.
The value for `O=C1c2c(O)cccc2Cc2cccc(O)c21` was 102%; that for `O=C1c2cccc(O)c2C(=O)c2c(O)cccc21` was 104%; that for `NCCOB(c1ccccc1)c1ccccc1` was 117%.
`CC(C)CCC[C@@H](C)[C@H]1CC[C@H]2[C@@H]3CC(=O)[C@H]4C[C@@H](O)CC[C@]4(C)[C@H]3CC[C@]12C` [5alpha-CHOLESTAN-3beta-OL-6-ONE]: the cell viability amounted to 107%.
As for `Cc1ccc(C(=O)N(CCCN)[C@@H](c2oc3cc(Cl)ccc3c(=O)c2Cc2ccccc2)C(C)C)cc1`, the figure is 13.4%; as for `Cc1ccc(C(=O)N(CCCN)[C@@H](c2nc3cc(Cl)ccc3c(=O)n2Cc2ccccc2)C(C)C)cc1`, 15.3%.
As for `CC(=O)O[C@@H]1C[C@H]2C(C)(C)C(=O)CC[C@]2(C)[C@H]2CC[C@@]3(C)[C@H](c4ccoc4)OC(=O)[C@H]4O[C@]43[C@@]21C`, the figure is 100%.
As for `CNC(=O)c1ccc(N2C(=S)N(c3ccc(C#N)c(C(F)(F)F)c3)C(=O)C2(C)C)cc1F` [MDV3100 (Enzalutamide)], the figure is 102%; as for `CC(C)CC(NC(=O)[C@H](C)N)C(=O)O` (mixture of isomers), 105%.
As to `COc1cc(C)c(C(=O)Oc2cc(C)c(C(=O)O)c(O)c2C)c(OC)c1C`, the cell viability was 109%.
`CNS(=O)(=O)c1ccc(NC(=O)c2ccccc2C(=O)O)cc1`: the cell viability amounted to 110%.
Take `Nc1nc(=O)c2[nH]c(=O)cnc2[nH]1`: the cell viability turned out to be 112%.
For `C[C@]12CCC(=O)C=C1C=C[C@@H]1[C@@H]2CC[C@@]2(C)[C@H]1CC[C@@]21CCC(=O)O1`, the cell viability worked out at 83.2%.
The value for `CN1CCC(CNc2ccc3ncc(-c4cccc(OC(F)(F)F)c4)n3n2)CC1` [SGI-1776 free base] was 80%.
On to `O=c1c(O)cc([C@H]2Oc3cc(O)cc(O)c3C[C@H]2O)cc2c([C@H]3Oc4cc(O)cc(O)c4C[C@H]3O)cc(O)c(O)c12`, for which the cell viability is 104%.
As for `CN1CCN(CCOc2cc(OC3CCOCC3)c3c(Nc4c(Cl)ccc5c4OCO5)ncnc3c2)CC1` [Saracatinib (AZD0530)], the cell viability was determined as 47.7%.
